Experimental data taken from PubChem BioAssay AID1159580 (chemical genetic matrix, 2015).
About 2,000 (36%) of roughly 5,500 compounds were called active. Another 18% or so got no clear call; they are omitted. This is one part of the list. A number with no mark means an inactive call. Cut-off read from the data, not from the text of the source: active = normalized growth mostly below about 0.91 (no sharp cut-off); inconclusive = no clear call, values can overlap the other calls; inactive = mostly above about 0.92.

Experiment: chemical genetic growth profiling, strain panel (AID 1159580);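 note: tested at 20 µM; growth read once vehicle control cultures reached saturation at 30 °C; 1 = growth at the plate median or of vehicle wells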
Settings: S. cerevisiae deletion strains, growth OD
[1] = locus YAL021C, strain ccr4, stronger effect = lower value
[2] = locus YAL026C, strain drs2, stronger effect = lower value
[3] = locus YAL030W, strain snc1, stronger effect = lower value
[4] = locus YBL061C, strain skt5, stronger effect = lower value
[5] = locus YBR009C, strain hhf1, stronger effect = lower value
[6] = locus YBR023C, strain chs3, stronger effect = lower value
[7] = locus YBR171W, strain sec66, stronger effect = lower value
[8] = locus YBR231C, strain swc5, stronger effect = lower value
[9] = locus YBR279W, strain paf1, stronger effect = lower value
[10] = locus YCL011C, strain gbp2, stronger effect = lower value
[11] = locus YCL016C, strain dcc1, stronger effect = lower value
[12] = locus YCL069W, strain vba3, stronger effect = lower value
[13] = locus YCR088W, strain abp1, stronger effect = lower value
[14] = locus YDL005C, strain med2, stronger effect = lower value
[15] = locus YDL040C, strain nat1, stronger effect = lower value
[16] = locus YDR001C, strain nth1, stronger effect = lower value
[17] = locus YDR069C, strain doa4, stronger effect = lower value
[18] = locus YDR137W, strain rgp1, stronger effect = lower value
[19] = locus YDR159W, strain sac3, stronger effect = lower value
[20] = locus YDR297W, strain sur2, stronger effect = lower value
[21] = locus YDR334W, strain swr1, stronger effect = lower value
[22] = locus YDR335W, strain msn5, stronger effect = lower value
[23] = locus YDR392W, strain spt3, stronger effect = lower value
[24] = locus YEL003W, strain gim4, stronger effect = lower value
[25] = locus YEL037C, strain rad23, stronger effect = lower value
[26] = locus YEL061C, strain CIN8 (second series), stronger effect = lower value
[27] = locus YER015W, strain faa2, stronger effect = lower value
[28] = locus YER016W, strain bim1, stronger effect = lower value
[29] = locus YER111C, strain swi4, stronger effect = lower value
[30] = locus YER155C, strain BEM2 (second series), stronger effect = lower value
[31] = locus YFR010W, strain ubp6, stronger effect = lower value
[32] = locus YGL167C, strain pmr1, stronger effect = lower value
[33] = locus YGL173C, strain kem1, stronger effect = lower value
[34] = locus YGL227W, strain vid30, stronger effect = lower value
[35] = locus YGL240W, strain doc1, stronger effect = lower value
[36] = locus YGL253W, strain hxk2, stronger effect = lower value
[37] = locus YHR013C, strain ard1, stronger effect = lower value
[38] = locus YHR027C, strain rpn1, stronger effect = lower value
[39] = locus YHR030C, strain SLT2, stronger effect = lower value
[40] = locus YHR079C, strain IRE1, stronger effect = lower value
[41] = locus YHR142W, strain chs7, stronger effect = lower value
[42] = locus YJL092W, strain hpr5, stronger effect = lower value
[43] = locus YJL095W, strain BCK1 (second series), stronger effect = lower value
[44] = locus YJL095W, strain BCK1, stronger effect = lower value
[45] = locus YJL115W, strain asf1, stronger effect = lower value
[46] = locus YJL129C, strain trk1, stronger effect = lower value
[47] = locus YJL154C, strain vps35, stronger effect = lower value
[48] = locus YJL164C, strain tpk1, stronger effect = lower value
[49] = locus YJL166W, strain qcr8, stronger effect = lower value
[50] = locus YJR066W, strain TOR1, stronger effect = lower value
[51] = locus YKL160W, strain elf1, stronger effect = lower value
[52] = locus YKR026C, strain gcn3, stronger effect = lower value
[53] = locus YKR091W, strain srl3, stronger effect = lower value
[54] = locus YLL001W, strain dnm1, stronger effect = lower value
[55] = locus YLL026W, stronger effect = lower value
[56] = locus YLL041C, strain sdh2, stronger effect = lower value
[57] = locus YLR113W, strain HOG1, stronger effect = lower value
[58] = locus YLR221C, strain rsa3, stronger effect = lower value
[59] = locus YLR258W, strain gsy2, stronger effect = lower value
[60] = locus YLR262C, strain YPT6 (second series), stronger effect = lower value
[61] = locus YLR320W, strain mms22, stronger effect = lower value
[62] = locus YLR342W, strain FKS1, stronger effect = lower value
[63] = locus YLR357W, strain rsc2, stronger effect = lower value
[64] = locus YLR370C, strain arc18, stronger effect = lower value
[65] = locus YLR384C, strain iki3, stronger effect = lower value
[66] = locus YML120C, strain ndi1, stronger effect = lower value
[67] = locus YMR058W, strain fet3, stronger effect = lower value
[68] = locus YMR125W, strain sto1, stronger effect = lower value
[69] = locus YMR129W, stronger effect = lower value
[70] = locus YMR205C, strain PFK2, stronger effect = lower value
[71] = locus YMR231W, strain pep5, stronger effect = lower value
[72] = locus YNL071W, strain lat1, stronger effect = lower value
[73] = locus YNL183C, strain NPR1, stronger effect = lower value
[74] = locus YNL209W, strain ssb2, stronger effect = lower value
[75] = locus YNL248C, strain rpa49, stronger effect = lower value
[76] = locus YNL322C, strain KRE1 (second series), stronger effect = lower value
[77] = locus YNR049C, strain mso1, stronger effect = lower value
[78] = locus YOR001W, strain rrp6, stronger effect = lower value
[79] = locus YOR070C, strain gyp1, stronger effect = lower value
[80] = locus YOR080W, strain dia2, stronger effect = lower value
[81] = locus YOR083W, strain WHI5, stronger effect = lower value
[82] = locus YOR106W, strain vam3, stronger effect = lower value
[83] = locus YOR231W, strain MKK1, stronger effect = lower value
[84] = locus YOR265W, strain rbl2, stronger effect = lower value
[85] = locus YOR270C, strain vph1, stronger effect = lower value
[86] = locus YOR290C, strain snf2, stronger effect = lower value
[87] = locus YPL051W, strain arl3, stronger effect = lower value
[88] = locus YPL078C, strain atp4, stronger effect = lower value
[89] = locus YPL106C, strain sse1, stronger effect = lower value
[90] = locus YPL240C, strain hsp82, stronger effect = lower value
[91] = locus YPL256C, strain CLN2, stronger effect = lower value

c1ccc2c(Cc3c[nH]c4ccccc34)c[nH]c2c1
normalized growth [1]: 0.848 (active)
normalized growth [2]: 0.263 (active)
normalized growth [3]: 0.785 (active)
normalized growth [4]: 0.51 (active)
normalized growth [5]: 0.341 (active)
normalized growth [6]: 0.523 (active)
normalized growth [7]: 0.515 (active)
normalized growth [8]: 0.501 (active)
normalized growth [9]: 0.496 (active)
normalized growth [10]: 0.319 (active)
normalized growth [11]: 0.543 (active)
normalized growth [12]: 0.364 (active)
normalized growth [13]: 0.632 (active)
normalized growth [14]: 0.939
normalized growth [15]: 0.784 (active)
normalized growth [16]: 0.824 (active)
normalized growth [17]: 1
normalized growth [18]: 0.331 (active)
normalized growth [19]: 0.547 (active)
normalized growth (locus YDR195W, strain ref2): 1.24 [resistant] (active)
normalized growth [20]: 0.704 (active)
normalized growth [21]: 0.459 (active)
normalized growth [22]: 0.501 (active)
normalized growth [23]: 0.11 (active)
normalized growth [24]: 0.282 (active)
normalized growth [25]: 0.779 (active)
normalized growth [26]: 0.413 (active)
normalized growth [27]: 0.443 (active)
normalized growth [28]: 0.681 (active)
normalized growth [29]: 0.455 (active)
normalized growth [30]: 0.147 (active)
normalized growth [31]: 0.836 (active)
normalized growth [32]: 0.958
normalized growth [33]: 0.765 (active)
normalized growth [34]: 0.154 (active)
normalized growth [35]: 0.68 (active)
normalized growth [36]: 0.348 (active)
normalized growth [37]: 0.617 (active)
normalized growth [38]: 0.615 (active)
normalized growth [39]: 0.428 (active)
normalized growth [40]: 0.531 (active)
normalized growth [41]: 0.202 (active)
normalized growth [42]: 0.635 (active)
normalized growth [43]: 0.47 (active)
normalized growth [44]: 0.528 (active)
normalized growth [45]: 0.811 (active)
normalized growth [46]: 0.518 (active)
normalized growth [47]: 0.794 (active)
normalized growth [48]: 0.429 (active)
normalized growth [49]: 0.356 (active)
normalized growth [50]: 0.54 (active)
normalized growth [51]: 0.388 (active)
normalized growth [52]: 0.763 (active)
normalized growth [53]: 0.802 (active)
normalized growth [54]: 0.421 (active)
normalized growth [55]: 0.469 (active)
normalized growth [56]: 0.758 (active)
normalized growth (locus YLR027C, strain aat2, stronger effect = lower value): 0.446 (active)
normalized growth [57]: 0.648 (active)
normalized growth [58]: 0.343 (active)
normalized growth [59]: 0.722 (active)
normalized growth [60]: 0.348 (active)
normalized growth [61]: 0.235 (active)
normalized growth [62]: 0.518 (active)
normalized growth [63]: 0.876
normalized growth [64]: 0.57 (active)
normalized growth [65]: 0.829 (active)
normalized growth [66]: 0.324 (active)
normalized growth [67]: 0.322 (active)
normalized growth [68]: 0.469 (active)
normalized growth [69]: 0.647 (active)
normalized growth [70]: 0.506 (active)
normalized growth [71]: 0.249 (active)
normalized growth [72]: 0.106 (active)
normalized growth [73]: 0.593 (active)
normalized growth [74]: 0.644 (active)
normalized growth [75]: 0.629 (active)
normalized growth [76]: 0.73 (active)
normalized growth [77]: 0.674 (active)
normalized growth [78]: 0.531 (active)
normalized growth [79]: 0.379 (active)
normalized growth [80]: 0.772 (active)
normalized growth [81]: 0.419 (active)
normalized growth [82]: 0.43 (active)
normalized growth [83]: 0.511 (active)
normalized growth [84]: 0.534 (active)
normalized growth [85]: 0.338 (active)
normalized growth [86]: 0.219 (active)
normalized growth [87]: 0.264 (active)
normalized growth [88]: 0.363 (active)
normalized growth [89]: 1
normalized growth [90]: 0.63 (active)
normalized growth [91]: 0.652 (active)

OCc1c[nH]c2ccccc12
normalized growth [1]: 0.949
normalized growth [2]: 0.991
normalized growth [3]: 0.979
normalized growth [4]: 0.969
normalized growth [5]: 0.926
normalized growth [6]: 0.955
normalized growth [7]: 0.977
normalized growth [8]: 0.953
normalized growth [9]: 0.956
normalized growth [10]: 0.815 (active)
normalized growth [11]: 0.957
normalized growth (locus YCL061C, strain MRC1, stronger effect = lower value): 1.01
normalized growth [12]: 0.976
normalized growth [13]: 0.971
normalized growth [14]: 0.989
normalized growth [15]: 0.981
normalized growth [16]: 0.99
normalized growth [17]: 0.974
normalized growth [18]: 0.741 (active)
normalized growth [19]: 0.88
normalized growth (locus YDR195W, strain ref2): 1
normalized growth [20]: 0.956
normalized growth [21]: 1
normalized growth [22]: 0.984
normalized growth [23]: 0.856
normalized growth [24]: 0.8 (active)
normalized growth [25]: 0.978
normalized growth [26]: 0.975
normalized growth [27]: 0.943
normalized growth [28]: 0.977
normalized growth [29]: 0.992
normalized growth [30]: 0.966
normalized growth [31]: 0.984
normalized growth [32]: 0.978
normalized growth [33]: 0.96
normalized growth [34]: 0.983
normalized growth [35]: 0.911
normalized growth [36]: 0.98
normalized growth [37]: 0.955
normalized growth [38]: 0.96
normalized growth [39]: 1.02
normalized growth [40]: 1.05
normalized growth [41]: 0.948
normalized growth [42]: 0.979
normalized growth [43]: 0.944
normalized growth [44]: 0.979
normalized growth [45]: 0.981
normalized growth [46]: 0.879
normalized growth [47]: 0.987
normalized growth [48]: 0.895 (active)
normalized growth [49]: 0.779 (active)
normalized growth (locus YJL187C, strain SWE1, stronger effect = lower value): 0.958
normalized growth [50]: 0.961
normalized growth [51]: 0.907
normalized growth [52]: 0.998
normalized growth [53]: 0.99
normalized growth [54]: 1
normalized growth [55]: 0.976
normalized growth [56]: 0.979
normalized growth [57]: 1
normalized growth [58]: 0.862 (active)
normalized growth [59]: 0.939
normalized growth [60]: 0.663 (active)
normalized growth [61]: 0.742 (active)
normalized growth [62]: 0.905 (active)
normalized growth [63]: 0.977
normalized growth [64]: 0.982
normalized growth [65]: 0.976
normalized growth [66]: 0.902 (active)
normalized growth [67]: 0.991
normalized growth [68]: 0.974
normalized growth [69]: 1
normalized growth [70]: 0.849 (active)
normalized growth [71]: 0.968
normalized growth [72]: 0.622 (active)
normalized growth [73]: 0.931
normalized growth [74]: 0.969
normalized growth [75]: 0.997
normalized growth [76]: 0.996
normalized growth [77]: 0.99
normalized growth [78]: 0.854 (active)
normalized growth [79]: 0.93
normalized growth [80]: 1
normalized growth [81]: 0.987
normalized growth [82]: 0.702 (active)
normalized growth [83]: 1.04
normalized growth [84]: 0.972
normalized growth [85]: 0.974
normalized growth [86]: 0.963
normalized growth [87]: 0.791 (active)
normalized growth [88]: 0.983
normalized growth [89]: 0.952
normalized growth [90]: 0.914 (active)
normalized growth [91]: 1.08
